# Measured values taken from PubChem BioAssay (NCI).
# “And” between values parts separate entries of the source, which are not always exact repeats. Identical values can stand only once. The panel holds about 83,000 compounds, 20% with a hit somewhere; the sample as a whole holds those more often.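 Results are percent growth after 48 hours of single-concentration exposure. 100 means growth as in untreated cells, lower positive values show inhibition; negative values down to -100 show cell death.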 Values without a mark were called inactive. The source made the active and inactive calls. Rule for the calls: active = growth percent below 10; inactive = the rest.
# System: MDA-MB-468 breast
# Experiment: NCI-60 one-dose screen, 48 h (100 = growth as untreated, 0 = no growth, -100 = all killed)
# Conditions: 10 µM unless noted
row,SMILES,growth
1,CCN(CC)CCC(CNc1c2ccc(Cl)cc2nc2ccc(OC)cc12)c1ccccc1 (stereo not given),-87.1% (active)
2,Cc1c(O)cc(-c2cnc(Nc3ccccc3)s2)c(O)c1C,57.4%
3,COc1cc(-c2ccc(-[n+]3nc(-c4ccc([N+](=O)[O-])cc4)nn3-c3ccc([N+](=O)[O-])cc3)c(OC)c2)ccc1-[n+]1nc(-c2ccc([N+](=O)[O-])cc2)nn1-c1ccc([N+](=O)[O-])cc1,-62.2% (active)
4,COc1cc(/C=C/C(=O)c2ccc(NC(=O)COc3cccc4cccnc34)cc2)cc(OC)c1OC,75.6%
5,N#CCCN=Nc1c(O)[nH]c2ccc([N+](=O)[O-])cc12,99.7%
6,O=c1c2cc(F)ccc2sc2c(N3CCNCC3)nc3ccc(F)cc3c12,-59.9% (active)
7,Nc1nccc2c1ccn2-c1cccc(NC(=O)c2ccc(N3CCOCC3)c(C(F)(F)F)c2)c1,-14.2% (active)
8,CN1C(=O)N(C)C2C1NN=c1s/c(=C\c3ccc([N+](=O)[O-])cc3)c(=O)n12 (stereo not given),53.4%
9,O=C1/C(=C/c2ccc(Cl)cc2)CN(Cc2cn(CCNc3ccnc4cc(Cl)ccc34)nn2)C/C1=C\c1ccc(Cl)cc1,-76.2% (active)
10,COC(=O)c1c2c(c(C)[n+]([O-])c1C)C(=O)C(NCCN1CCOCC1)=CC2=O,28.8%
11,C=C1C(=O)O[C@H]2[C@H]1CC/C(COC(=O)CCCC(=O)OC/C1=C/CC[C@@]3(C)O[C@H]3[C@H]3OC(=O)C(=C)[C@@H]3CC1)=C\CC[C@@]1(C)O[C@@H]21,-19.1% (active)
12,CCCCCCN1CCN(Cc2ccc(N(CC)CC)cc2)C(=O)C1=O,22.9%
13,Cc1ccc(/C=C2\COc3ccc(O)cc3C2=O)cc1,91.4%
14,O=C(N/N=C/c1ccc2c(c1)OCO2)c1ccncc1,116% and 124%
15,Clc1ccc(/C=C2\CCCC3C2=Nc2ccccc2NC3c2ccc(Cl)cc2)cc1 (stereo not given),60%
16,Clc1ccc(-c2nnc(-c3cccc4ccccc34)o2)cc1,19.1%
17,CCOc1ccc(NC2=C(Cl)C(=O)c3nc(C)ccc3C2=O)cc1,-95.2% (active)
18,COc1cc2oc(-c3cccc(C(=O)N[C@@H](CC(C)C)C(=O)OC(C)(C)C)c3)cc(=O)c2c(OC)c1OC,85.6%
19,COc1ccc(/C=N/OCC(O)CNCc2ccccc2)cc1OC1CCCC1 (stereo not given),99.2%
20,CC1(C)[C@@H](O)CC[C@]2(C)[C@H]3CC[C@@H]4[C@H]5[C@H](C(=O)/C=C\c6ccc([N+](=O)[O-])cc6)CC[C@]5(O)CC[C@@]4(C)[C@]3(C)CC[C@@H]12,36.2%

row,SMILES,growth
1,COc1ccc2c(c1)C(=O)/C(=C/c1ccccn1)CC2,40.4%
2,COc1ccc(C(Cc2ccccc2)NCCN2CCOCC2)cc1 (stereo not given),99.6%
3,CCOC(=O)c1c(NS(=O)(=O)c2ccc(C)cc2)sc2c1CCC1(C2)OCCO1,87.6%
4,CCC(C)Nc1ccc(NC(C)CC)cc1 (stereo not given),8.07% (active)
5,O=C(CCl)Nc1cc(O)c2c(c1)C(=O)c1cccc(O)c1C2=O,-55.1% (active)
6,Cc1ccc(-c2cc(-c3ccc(C)cc3)nc(NCCNc3ccnc4cc(Cl)ccc34)n2)cc1,-93.2% (active)
7,COC(=O)C(Cc1ccccc1)NS(=O)(=O)/N=C1\NC(=O)NC1=C(Cl)Cl (stereo not given),16.3%
8,CNC(=O)c1cc(Oc2ccc3nc(NC(=O)c4cccc(OC(F)(F)F)c4)sc3c2)ccn1,46%
9,COc1ccc(C(O)c2cc3c(N)c(C(=O)Nc4ccccc4)sc3nc2C)cc1 (stereo not given),9.92% (active)
10,CC(C)(C)c1[nH]nc2c1C(c1cc3ccccc3[nH]c1=O)Nc1cc(C(=O)Nc3ccc(Cl)cc3)ccc1N2 (stereo not given),-15.9% (active)
11,CCCCCCCCCCCCCCCC[n+]1cccc(C#N)c1,-27.5% (active)
12,O=P(OCCCl)(OCCCl)C(O)c1ccccc1Cl (stereo not given),109%
13,COc1cc2cc(NCc3ccc(OC(F)F)cc3)nc(C)c2cc1OC,64.4%
14,COc1ccc2nc(C)cc(Nc3ccc(Cl)cc3)c2c1,87.2%
15,C[C@]1(CO)C[C@@H](O)C[C@]2(C)[C@@H]1CC[C@@]13C[C@@H]4[C@@H](C[C@H]12)[C@]4(C)C3,113%
16,Cc1ccc(-c2nc3ccc(Cl)cc3c(=O)n2N2C(=O)CSC2c2ccccc2Cl)cc1 (stereo not given),107%
17,CC(c1ccccc1)C(C(=O)c1ccccc1)c1ccccc1 (stereo not given),81.5%
18,CN(C)CC1C(=O)O[C@H]2[C@H]1CC/C(COC(=O)c1cc3ccccc3[nH]1)=C\CC[C@@]1(C)O[C@@H]21 (stereo not given in full),-59.8% (active)
19,CC(C)CC1NC(=O)C(CC(C)C)N(CO)C1=O (stereo not given),99.3%
20,COc1ccc(-c2nc3sc4c(c3c(=O)[nH]2)CCCCCC4)cc1,98.5%
